Measured values published in PubChem BioAssay.
Active and inactive are the calls of the source.

Legend:
[1] = small molecules captured by biotinylated probe aFSTL3 – biochemical, small-molecule microarray, fluorescence 635/667, stem cell growth factor project, primary screen (AID 1064); details: higher = more signal;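 note: measures binding of the biotinylated anti-FSTL3 antibody to printed compounds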
[2] = binders from COS7 lysate, DM2A8 probe, primary screen, torsin A project, cell lysate, small-molecule microarray, fluorescence 635/667 (AID 1065); details: higher = more signal, COS7 lysate expressing mutant human TOR1A
[3] = small molecules captured by biotinylated probe aFGF2 – biochemical, small-molecule microarray, fluorescence 635/667, stem cell growth factor project, primary screen (AID 1067); details: higher = more signal;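 note: measures binding of biotinylated aFGF2 protein to printed compounds on slides; z-score merges feature fluorescence and signal-to-noise across triplicate slides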
[4] = small molecules captured by biotinylated probe aFGF10 – biochemical, small-molecule microarray, fluorescence 635/667, stem cell growth factor project, primary screen (AID 1071); details: higher = more signal;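 note: score merges 667 nm spot intensity and signal to noise from triplicate slides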
[5] = target: Neurogenic locus notch homolog protein 2 (Homo sapiens) (UniProt Q04721); experiment: small molecules binding Notch2 protein – biochemical, small-molecule microarray, 635 nm fluorescence, stem cell growth factors, primary screen (AID 1073); details: higher = more signal
[6] = target: Pro-neuregulin-1, membrane-bound isoform (Homo sapiens) (UniProt Q02297); experiment: small molecules binding neuregulin-1 protein – biochemical, small-molecule microarray, fluorescence 635/667, psychiatric disease protein project, primary screen (AID 1075); details: NRG1 binding, 635 nm fluorescence, higher = more signal;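 note: score combines 667 nm spot fluorescence with signal to noise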
[7] = tested on: Neuregulin-1 EGF-like domain; experiment: small molecules binding NRG1 EGF domain – biochemical, small-molecule microarray, 635 nm fluorescence, primary screen (AID 1081); details: higher = more signal;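 note: binding of the protein to compounds printed on small-molecule microarray slides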
[8] = FRG1 expression reporter modulators in myotubes – cell-based, C2C12 myotubes, firefly/Renilla luciferase, luminescence, FRG1 inhibition for FSHD, primary screen (AID 1084); details: FRG1 promoter luciferase, higher = more signal, called active from +8 up or from −8 down
[9] = small molecules captured by biotinylated probe aFST – biochemical, small-molecule microarray, fluorescence 635/667, stem cell growth factor project, primary screen (AID 1086); details: higher = more signal;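 note: score merges 667 nm fluorescence with signal-to-noise of each printed compound spot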
[10] = binders of probe aHhip on microarray, primary screen, stem cell growth factor project, biochemical, small-molecule microarray, fluorescence 635/667 (AID 1087); details: higher = more signal;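 note: score merges spot fluorescence at 667nm with spot signal to noise ratio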

Sequence of Pro-neuregulin-1, membrane-bound isoform (Homo sapiens) (Q02297 whole entry, looked up, the tested form may be a part, canonical isoform): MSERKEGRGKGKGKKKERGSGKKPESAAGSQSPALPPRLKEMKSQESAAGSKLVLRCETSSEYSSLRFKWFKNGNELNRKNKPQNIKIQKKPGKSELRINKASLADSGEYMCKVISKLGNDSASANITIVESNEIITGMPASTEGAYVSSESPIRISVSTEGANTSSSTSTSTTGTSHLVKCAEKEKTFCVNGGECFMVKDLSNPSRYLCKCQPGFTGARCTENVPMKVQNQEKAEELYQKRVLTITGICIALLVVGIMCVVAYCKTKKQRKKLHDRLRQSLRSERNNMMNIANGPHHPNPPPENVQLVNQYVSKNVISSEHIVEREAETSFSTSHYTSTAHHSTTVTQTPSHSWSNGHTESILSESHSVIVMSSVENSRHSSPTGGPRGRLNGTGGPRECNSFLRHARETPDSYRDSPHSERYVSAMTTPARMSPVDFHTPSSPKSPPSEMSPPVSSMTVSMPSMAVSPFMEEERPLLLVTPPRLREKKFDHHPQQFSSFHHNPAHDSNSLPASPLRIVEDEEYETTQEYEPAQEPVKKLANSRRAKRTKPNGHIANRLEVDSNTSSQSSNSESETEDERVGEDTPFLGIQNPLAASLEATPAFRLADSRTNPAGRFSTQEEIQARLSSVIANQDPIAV
Sequence of Neurogenic locus notch homolog protein 2 (Homo sapiens) (Q04721 whole entry, looked up, canonical isoform): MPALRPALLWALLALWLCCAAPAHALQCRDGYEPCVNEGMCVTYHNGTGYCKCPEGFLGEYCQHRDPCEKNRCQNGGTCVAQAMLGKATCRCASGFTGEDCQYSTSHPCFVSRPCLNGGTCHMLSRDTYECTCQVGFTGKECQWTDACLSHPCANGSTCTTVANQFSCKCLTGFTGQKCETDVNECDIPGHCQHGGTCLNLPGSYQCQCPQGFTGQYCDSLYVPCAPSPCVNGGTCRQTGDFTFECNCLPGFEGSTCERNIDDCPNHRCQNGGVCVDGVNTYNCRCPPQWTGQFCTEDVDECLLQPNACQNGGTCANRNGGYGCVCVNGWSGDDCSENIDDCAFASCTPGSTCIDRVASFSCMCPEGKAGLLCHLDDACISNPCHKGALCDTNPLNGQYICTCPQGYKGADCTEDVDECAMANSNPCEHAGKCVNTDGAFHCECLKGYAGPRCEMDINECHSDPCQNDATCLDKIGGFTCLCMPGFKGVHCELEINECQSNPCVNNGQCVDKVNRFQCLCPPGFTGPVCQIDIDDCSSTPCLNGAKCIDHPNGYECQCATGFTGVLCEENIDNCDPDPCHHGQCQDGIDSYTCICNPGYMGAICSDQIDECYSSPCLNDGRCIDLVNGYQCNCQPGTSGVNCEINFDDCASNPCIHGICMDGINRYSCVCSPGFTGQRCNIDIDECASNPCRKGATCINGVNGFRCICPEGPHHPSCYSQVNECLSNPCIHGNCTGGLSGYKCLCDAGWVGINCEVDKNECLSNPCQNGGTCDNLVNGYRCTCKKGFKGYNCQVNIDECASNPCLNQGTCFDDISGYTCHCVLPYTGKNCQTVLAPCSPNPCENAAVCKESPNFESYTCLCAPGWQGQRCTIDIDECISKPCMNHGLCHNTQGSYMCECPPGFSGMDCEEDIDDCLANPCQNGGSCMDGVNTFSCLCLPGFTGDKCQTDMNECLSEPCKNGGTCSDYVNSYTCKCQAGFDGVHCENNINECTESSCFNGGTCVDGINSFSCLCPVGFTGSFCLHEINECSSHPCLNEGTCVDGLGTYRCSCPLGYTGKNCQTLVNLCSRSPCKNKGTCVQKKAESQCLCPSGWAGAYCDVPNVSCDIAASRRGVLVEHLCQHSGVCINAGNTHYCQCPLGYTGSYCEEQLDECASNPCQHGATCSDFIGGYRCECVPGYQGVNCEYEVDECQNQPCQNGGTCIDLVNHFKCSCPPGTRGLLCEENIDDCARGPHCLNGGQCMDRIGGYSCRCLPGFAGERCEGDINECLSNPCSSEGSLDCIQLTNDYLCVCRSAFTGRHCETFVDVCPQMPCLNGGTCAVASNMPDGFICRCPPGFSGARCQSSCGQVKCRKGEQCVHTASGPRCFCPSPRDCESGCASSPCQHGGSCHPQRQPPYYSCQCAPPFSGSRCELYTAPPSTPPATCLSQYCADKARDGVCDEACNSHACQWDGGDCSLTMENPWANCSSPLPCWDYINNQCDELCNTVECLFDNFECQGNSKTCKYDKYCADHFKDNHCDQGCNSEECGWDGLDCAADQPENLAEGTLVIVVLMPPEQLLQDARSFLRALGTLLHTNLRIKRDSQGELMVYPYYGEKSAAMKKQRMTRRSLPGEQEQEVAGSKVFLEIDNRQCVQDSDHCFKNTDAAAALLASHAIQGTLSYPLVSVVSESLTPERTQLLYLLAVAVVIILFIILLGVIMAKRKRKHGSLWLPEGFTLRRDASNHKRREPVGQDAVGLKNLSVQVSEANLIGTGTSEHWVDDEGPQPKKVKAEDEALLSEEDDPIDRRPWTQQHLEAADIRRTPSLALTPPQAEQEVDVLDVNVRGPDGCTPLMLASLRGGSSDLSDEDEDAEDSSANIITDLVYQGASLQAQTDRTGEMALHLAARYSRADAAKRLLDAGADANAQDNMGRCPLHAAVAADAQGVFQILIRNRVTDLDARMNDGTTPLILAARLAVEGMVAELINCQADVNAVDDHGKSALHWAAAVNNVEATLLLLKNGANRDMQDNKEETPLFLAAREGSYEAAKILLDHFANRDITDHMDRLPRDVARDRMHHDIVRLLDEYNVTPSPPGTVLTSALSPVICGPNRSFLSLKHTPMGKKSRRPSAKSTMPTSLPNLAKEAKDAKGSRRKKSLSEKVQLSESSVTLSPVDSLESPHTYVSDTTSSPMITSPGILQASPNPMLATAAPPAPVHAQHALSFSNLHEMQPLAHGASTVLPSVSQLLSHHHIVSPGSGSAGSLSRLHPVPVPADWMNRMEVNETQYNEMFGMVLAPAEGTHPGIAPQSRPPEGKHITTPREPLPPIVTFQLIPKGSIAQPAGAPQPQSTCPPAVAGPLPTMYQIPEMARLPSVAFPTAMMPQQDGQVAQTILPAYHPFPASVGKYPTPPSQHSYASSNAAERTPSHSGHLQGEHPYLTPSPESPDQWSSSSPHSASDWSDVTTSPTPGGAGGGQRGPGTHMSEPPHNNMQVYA

Row | SMILES | composite z-score [1] | composite z-score [2] | composite z-score [3] | composite z-score [4] | composite z-score [5] | composite z-score [6] | composite z-score [7] | z-score [8] | composite z-score [9] | composite z-score [10]
1 | COc1ccc([Si](C)(C)[C@H]2[C@H](CC(=O)N3Cc4ccccc4C[C@H]3CO)O[C@@]3(C(=O)N(Cc4ccc(N5CCOC5=O)cc4)c4ccccc43)[C@@H]2C)cc1 | -0.315 | 0.443 | -0.0583 | 0.345 | 0.236 | 0.744 | 1.1 | -4.08 (inactive) | 0.315 | -0.0296
2 | CC1CC/C=C\[C@H]2OC34C=CCN(C(C)(C)C)C(=O)[C@H]3N(CCCCCO)C(=O)[C@@H]4C2C(=O)O1 (stereo not given in full) | -0.108 | -0.688 | -0.172 | -0.817 | -1.57 | 0.299 | 0.479 | -0.0661 (inactive) | -0.581 | -0.261
3 | C=CCNC(=O)[C@@H]1[C@H]2C(=O)O[C@H](c3ccccc3)[C@H](c3ccccc3)N2[C@H](c2ccc(OCCO)cc2)[C@@]12C(=O)N(C(=O)OCCOC)c1ccc(C#Cc3ccc(OC)cc3)cc12 | -0.412 | 0.1 | -0.126 | 0.0179 | 0.801 | 1.1 | 1.07 | -0.309 (inactive) | 0.267 | -0.0955
4 | CC#CCO[Si](C#Cc1ccccc1)(C(C)C)C(C)C | 0.393 | -0.688 | -0.187 | -0.279 | 1.34 | -0.878 | -0.665 | 0.289 (inactive) | -0.217 | -0.134
5 | COCCOC(=O)N1C(=O)[C@@]2(c3cc(C#CCNC(N)=O)ccc31)[C@H](C(N)=O)[C@H]1C(=O)O[C@H](c3ccccc3)[C@H](c3ccccc3)N1[C@@H]2c1ccccc1OCCO | -0.0102 | 0.176 | -0.0381 | 0.43 | 1.23 | 0.667 | 0.46 | 1.94 (inactive) | 0.931 | 0.107
6 | CO[C@H]1O[C@H](CO)[C@@H](OC(=O)Nc2ccc(Br)cc2)[C@@H]2OC(=O)[C@@H](Cc3ccccc3)C/C=C/C[C@H](Cc3ccccc3)C(=O)O[C@@H]12 | -0.159 | 1.01 | -0.07 | 0.79 | 1.15 | 1.25 | 1.09 | 0.147 (inactive) | 0.0279 | -0.0645
7 | CC[C@@H]1O[Si](C(C)C)(C(C)C)c2c1cc(-c1cc(C)c(OC)c(C)c1)nc2-c1ccc(Oc2ccccc2)cc1 | -0.119 | -0.259 | -0.0881 | -0.0323 | 0.0131 | 0.437 | -0.595 | 0.838 (inactive) | -0.0965 | 0.0808
8 | COCCOC(=O)N1C(=O)[C@@]2(c3cc(C#CC4=CCCCC4)ccc31)[C@H](c1ccccc1OCCO)N1[C@H](c3ccccc3)[C@H](c3ccccc3)OC(=O)[C@H]1[C@@H]2C(=O)NC[C@H](O)c1ccccc1 | -0.223 | 0.123 | -0.0817 | 0.345 | 1.07 | 0.298 | 1.23 | 0.204 (inactive) | 0.635 | 0.115
9 | O=C(O)[C@@H]1C[C@@H]2C(=O)N3CCC[C@H]3C(=O)N2[C@@H]1c1ccc(O)cc1 | 1.18 | 0.607 | -0.0058 | 0.0314 | 0.0995 | 0.956 | 1 | 7.28 (inactive) | 0.387 | 0.35
10 | CC(C)N1CC=CC23O[C@@H]4C=CCCOC(=O)C4[C@H]2C(=O)N(CCCO)[C@@H]3C1=O (stereo not given in full) | -0.339 | -0.0962 | -0.12 | -0.458 | -0.693 | -0.491 | 0.059 | -0.395 (inactive) | 0.002 | 0.0505
11 | COc1ccc([Si](C)(C)[C@H]2[C@H](CC(=O)N3CCC[C@H]3CO)O[C@@]3(C(=O)N(Cc4ccc(N5CCOC5=O)cc4)c4ccccc43)[C@@H]2C)cc1 | -0.591 | 0.582 | -0.043 | 0.44 | 1.15 | 1.1 | 1.21 | -4.09 (inactive) | 0.268 | -0.0237
